# Tests used:
# Type in all cases: functional
# [1] = system: Plasmodium falciparum; test: GSK_TCMDC: Inhibition of Plasmodium falciparum 3D7 in whole red blood cells, using parasite LDH activity as an index of growth. Test compounds present at 2uM
# [2] = system: Plasmodium falciparum; test: GSK_TCMDC: Inhibition of Plasmodium falciparum Dd2 in whole red blood cells, using parasite LDH activity as an index of growth. Test compounds present at 2uM
# [3] = system: HepG2; test: GSK_TCMDC: Percent inhibition of human HepG2 cell line. Test compounds present at 10uM.
Structure (SMILES),Inhibition [1] [%],Inhibition [2] [%],Inhibition [3] [%]
COC(=O)c1cccc(CNCc2ccc(-c3ccc(-c4nc5cc(C(F)(F)F)ccc5[nH]4)cc3)cc2)c1.O=C(O)C(F)(F)F,100,98,22
COc1cc(N)cc2sc(N)nc12,99,99,0
C=CCc1cc(Cc2cnc(N)nc2N)c2ccc(C)nc2c1O,84,3,51
O=C(O)C(F)(F)F.c1cc(CNC2CCCC2)cc(-c2ccc(CNc3ccc4ncccc4c3)cc2)c1,98,24,32
CO/C(=C\C=C\c1cc2cc(Cl)c(Cl)cc2[nH]1)C(=O)NCCCN1CCN(c2cccc(Cl)c2)CC1,100,77,58
N=C(N)NN=CC(=O)Nc1cccc(C(F)(F)F)c1.O=S(=O)(O)O,99,25,21
COc1ccc2nc(C)cc(N/N=C/C=C/c3ccccc3)c2c1,100,100,27
COc1ccc(CNC(=N)Nc2nc(-c3ccc(OCCCn4ccnc4)cc3)cs2)cc1.Cl,100,67,15
COc1ccc(C2C(C(=O)OC3CCCCC3)=C(C)NC3=C2C(=O)CCC3)cc1Br (stereo not drawn),95,94,7
Cc1ccc(NC(=O)Nc2ccc(S(=O)(=O)c3ccc(NC(=O)Nc4ccc(C)c(Cl)c4)cc3)cc2)cc1Cl,99,42,49
CCn1ccc2c(N3CCCC3=O)cc(C(=O)N[C@@H](Cc3ccccc3)[C@H](O)CNC(C)(C)CCCC(C)C)cc21,96,98,11

# — ChEMBL document CHEMBL1157539, “Thousands of chemical starting points for antimalarial lead identification” (Nature, 2010)
